In PubChem BioAssay (NCI):
This is part of a sample that, as a whole, favours compounds with a hit. Of some 79,000 tested, about 15% had one in any assay. Rule as the data show it: active = growth inhibition above about 70%; inactive = the rest.

Key:
[1] = NCI Yeast Anticancer Drug Screen. Data for the rad50 strain (AID 155);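 also: 0% = growth of vehicle-only cultures of the same strain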; conditions: S. cerevisiae rad50 strain growth inhibition; at 50.0 µM; active compounds read high
Method in brief: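 Vehicle-treated cultures provide the reference for the growth inhibition reported for compound-exposed, repair-deficient yeast.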

[2] = NCI Yeast Anticancer Drug Screen. Data for the mec2-1 strain (AID 157); conditions: S. cerevisiae mec2-1 strain, at 50.0 µM, active compounds read high
Method in brief: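 mec2-1 yeast strain, carrying an alteration in DNA damage repair or cell cycle control, was exposed to compounds; growth inhibition was measured relative to vehicle-treated controls.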

[3] = NCI Yeast Anticancer Drug Screen. Data for the sgs1 mgt1 strain (AID 161);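 also: 0% = growth of cultures given vehicle only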; conditions: S. cerevisiae sgs1 mgt1 strain, at 50.0 µM, active compounds read high
Method in brief: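 This yeast growth screen uses a strain with defined DNA-repair lesions; compound-treated growth is compared with vehicle-treated growth.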

[4] = NCI Yeast Anticancer Drug Screen. Data for the cln2 rad14 strain (AID 165);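 also: 0% = growth equal to vehicle treated cultures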; conditions: S. cerevisiae cln2 rad14 strain, at 50.0 µM, active compounds read high
Method in brief: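 Yeast carrying cln2 and rad14 alterations (cell cycle control and DNA damage repair) were exposed to compounds. Growth inhibition was measured against vehicle-treated controls.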

[5] = NCI Yeast Anticancer Drug Screen. Data for the bub3 strain (AID 167); conditions: S. cerevisiae bub3 mutant strain, at 50.0 µM, active compounds read high
Method in brief: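 Mutant yeast screening strain plus compound; vehicle-treated cultures serve as the 0% inhibition reference.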

[6] = NCI Yeast Anticancer Drug Screen. Data for the mlh1 rad18 strain (AID 175); conditions: S. cerevisiae mlh1 rad18 strain growth inhibition; at 50.0 µM; active compounds read high
Method in brief: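 Growth inhibition of the yeast strain was measured after compound exposure and expressed relative to vehicle-treated controls. The strain carries defined defects in DNA damage repair.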

Measured: growth inhibition

Nc1ccn(C2CC3OCC3O2)c(=O)n1 (stereo not given)
inactive: [1] -13.2% | [2] 24.9% | [3] -1.25% | [4] -5.7% | [5] 0.95% | [6] 0.65%

CCCCCCCCCCCCCCCCCCCCC1CC(=O)OC1=O (stereo not given)
inactive: [1] 41.6% | [2] 11.8% | [3] 36.4% | [4] 9.45% | [5] 2.7% | [6] 29.2%

CN(C)C(=O)C1C2C=CC(CCC2)C1C(=O)N(C)C (stereo not given)
inactive: [1] 13.1% | [2] 15.6% | [3] 15.8% | [4] 13.7% | [5] 15.7% | [6] 14.1%

CCC(Nc1ncnc2nc[nH]c12)C(=O)O (stereo not given)
inactive: [1] -7.5% | [2] -14.2% | [3] -17.4% | [4] -20.4% | [5] -23.6% | [6] 14%

CC(c1cccc2ccccc12)/[N+]([O-])=C/c1ccccc1 (stereo not given)
inactive: [1] -11.6% | [2] -27.9% | [3] -32.7% | [4] 2.1% | [5] -37.4% | [6] -11.7%

COc1cc2c(cc1OC)C(=O)CC2
inactive: [1] -12.7% | [2] -10.9% | [3] -19.7% | [4] -5.25% | [5] -4.2% | [6] 0.15%

COc1ccc2oc(=S)[nH]c2c1
inactive: [1] 11.8% | [2] 8.6% | [3] 54.1% | [4] 9.4% | [5] -4.45% | [6] 42.7%

CCC(O)(c1ccccc1)c1ccccc1
inactive: [1] 1.7% | [2] 3.5% | [3] -5.65% | [4] 4.15% | [5] -19.8% | [6] -4.8%

COc1cc2c(cc1OC)C(c1ccccc1)OCC2 (stereo not given)
inactive: [1] -8.25% | [2] 9.65% | [3] 6.8% | [4] -46.1% | [5] -2.6% | [6] -2.05%

Clc1cc(Cl)c(Cl)c(Cl)c1Cl
inactive: [1] -4.1% | [2] -9.95% | [3] -0.15% | [4] 12.8% | [5] -2.7% | [6] 13.9%

CCCCCCCCCCCCCCCCCCCOc1ccc(OCCCCCCCC)cc1
inactive: [1] 40.8% | [2] -11.8% | [3] 17.6% | [4] -11.2% | [5] 3.4% | [6] 3%

SC1(S)CCCN(Cc2ccccc2)C1
inactive: [1] 8.55% | [2] 19.2% | [3] 42.8% | [4] 35.6% | [5] 44% | [6] 37.8%

O=C(O)[C@@H]1CCC(=O)N1C(c1ccc2c(c1)OCO2)c1ccc2c(c1)OCO2
inactive: [1] -52.2% | [2] -18.1% | [3] -31.1% | [4] 4.35% | [5] -15.1% | [6] -24.4%

N#Cc1nnc2cc(-c3ccccc3)nn2c1-c1ccco1
inactive: [1] 27.9% | [2] 11.2% | [3] 16.3% | [4] 35.5% | [5] 28.1% | [6] 31.4%

O=C(/C=C/c1c[nH]c2ccccc12)c1ccccc1[N+](=O)[O-]
inactive: [1] 5.45% | [2] 9.75% | [3] 7.55% | [4] -7.7% | [5] 7.6% | [6] -7%

CCOC(=O)C(NC(=O)Cc1ccccc1)C(=O)O (stereo not given)
inactive: [1] -18.8% | [2] 15.5% | [3] -3.2% | [4] -6.4% | [5] -1.65% | [6] 3.35%

O=c1[nH]n(CCc2ccccc2CCl)c2ccc([N+](=O)[O-])cc12
inactive: [1] 26% | [2] 14.6% | [3] 16.4% | [4] 9.45% | [5] 38.7% | [6] -10.6%

Cc1c(/C=N/NC(=O)c2ccc(Cl)cc2)c(=O)n(-c2ccccc2)n1C
inactive: [1] -43% | [2] -20.9% | [3] -53.4% | [4] -32.4% | [5] -52% | [6] -65.2%

COc1ccc(C2S/C(=C\c3cccc(OC)c3)C(=O)N2NC(=O)Cc2ccccc2)cc1 (stereo not given)
inactive: [1] -12.8% | [2] -27.1% | [3] -2.75% | [4] -37.5% | [5] -19.4% | [6] -10.8%

CC(=O)N1CCN(C=S)CC1
inactive: [1] -16.5% | [2] -9.6% | [3] -5.65% | [4] 15.8% | [5] -4.05% | [6] -15.5%

NC1CCCCC1N.O=S(=O)([O-])CCCNC1CCCCC1.O=S(=O)([O-])CCCNC1CCCCC1.[Pt+4]
inactive: [1] -6.3% | [2] -8.15% | [3] -15.7% | [4] -23.6% | [5] -21.1% | [6] 15.9%

COc1cc([N+](=O)[O-])cc2c1OC1(C=C2)Oc2ccccc2N1C (stereo not given)
inactive: [1] -36.1% | [2] -25.9% | [3] -16.3% | [4] -16.8% | [5] -22.9% | [6] -17.9%

CC(C)OC(=O)C(=O)OC(C)C
inactive: [1] 14.3% | [2] 20.1% | [3] -24.3% | [4] 0.1% | [5] 0.85% | [6] 1.85%

O=C(O)C1CC(O)c2ccccc2C1c1ccccc1 (stereo not given)
inactive: [1] -2.65% | [2] -1.15% | [3] -11.4% | [4] 22.6% | [5] 5.1% | [6] -17.3%

CN(C)CNc1ncnc2onc(-c3ccccc3)c12
inactive: [1] 10.1% | [2] 14.5% | [3] 13.7% | [4] 11.6% | [5] -5.5% | [6] -4.15%

ClCC(OCc1ccccc1)OCc1ccccc1
inactive: [1] -21.6% | [2] 4.8% | [3] -4.45% | [4] -36% | [5] 12.4% | [6] 17.1%

C/C(=N\NC(C)(C)C)c1sc(-c2nc(C)c(/C(C)=N/NC(C)(C)C)s2)nc1C
inactive: [1] 46.5% | [2] 3.9% | [3] -7.5% | [4] -20.6% | [5] 22.1% | [6] 21.8%

Cc1nc2c(c(=O)[nH]1)S/C(=C(/C#N)c1nc3ccccc3[nH]1)N2c1ccccc1
inactive: [1] -39.8% | [2] -29% | [3] -42.4% | [4] -22% | [5] -40.8% | [6] -47.9%

CCOC(=O)C(CO)NC(=O)C[NH-].CCOC(=O)C(CO)NC(=O)C[NH-].[Cl][Pt+2][Cl] (stereo not given)
inactive: [1] -12.5% | [2] -8.55% | [3] -17.4% | [4] -34.4% | [5] -3.5% | [6] 12.2%

Fc1nc(F)nc(-c2c3ccccc3c3n2CCS3)n1
inactive: [1] 1.65% | [2] 14.1% | [3] 9.1% | [4] 15.3% | [5] 4.7% | [6] 7.2%

CC(O)CCC(O)CCCO (stereo not given)
inactive: [1] 7.8% | [2] -10.7% | [3] 8.4% | [4] -17.1% | [5] 4.65% | [6] -11.7%

Cc1nc(N)nc(CCC(=O)Nc2cccc(C(F)(F)F)c2)c1-c1ccc(Cl)cc1
inactive: [1] 12.2% | [2] -2.9% | [3] 6.7% | [4] 7.45% | [5] -3.6% | [6] 11.1%

C1CSCCSCCCSC2CCCCC2SC1 (stereo not given)
inactive: [1] 22.1% | [2] -0.3% | [3] -8.35% | [4] 17.4% | [5] 5% | [6] 2.15%

CC1(C)OC(=O)c2ccccc21
inactive: [1] 30.1% | [2] 3% | [3] -5.05% | [4] -14.8% | [5] 1.35% | [6] 2.2%

O=C(NC(=S)Nc1ccc(Cl)c(Cl)c1)c1cccc([N+](=O)[O-])c1
inactive: [1] -6.45% | [2] 3.35% | [3] 10.9% | [4] 0.65% | [5] -3.2% | [6] 5.7%

Cc1ncc([N+](=O)[O-])n1CCNC(=O)CCCCn1ccnc1[N+](=O)[O-]
inactive: [1] 5% | [2] -3.75% | [3] -8.6% | [4] 15.1% | [5] 7.15% | [6] -45%

CC1=NN(C(=O)Nc2ccccc2)C(=O)C2CCC(=O)N12 (stereo not given)
inactive: [1] -6.3% | [2] -4.55% | [3] -3.55% | [4] 3.85% | [5] -1% | [6] -8.1%

Cc1ccc(C(=O)NNC(=O)c2ccc3ccccc3c2)cc1
inactive: [1] -15.4% | [2] -19.4% | [3] 7% | [4] 10.2% | [5] -16.6% | [6] -12.9%

O=c1ccn(C2OC(C(O)CO)C(O)C2O)c(=O)[nH]1 (stereo not given)
inactive: [1] -4.95% | [2] -2.55% | [3] 5.45% | [4] -60.8% | [5] -8.15% | [6] 9.25%

CCCC(CC)C(=O)NC(N)=O (stereo not given)
inactive: [1] -7.2% | [2] -5.9% | [3] -7.8% | [4] -8.55% | [5] -20.2% | [6] 8.7%
